{"source": "PubChem BioAssay (Tox21)", "note": "Calls of active or inactive are those of the source. Calls come from the whole dose curve; as a rule, active = well fitted inhibition curve with a large enough effect in the repeat runs (not every such curve was filed as active); inconclusive = weak or mixed curves; inactive = flat fitted curve, though single readings scatter."}
{"biological_target": "Thyrotropin-releasing hormone receptor (Homo sapiens) (UniProt P34981)", "sequence (P34981 whole entry, looked up)": "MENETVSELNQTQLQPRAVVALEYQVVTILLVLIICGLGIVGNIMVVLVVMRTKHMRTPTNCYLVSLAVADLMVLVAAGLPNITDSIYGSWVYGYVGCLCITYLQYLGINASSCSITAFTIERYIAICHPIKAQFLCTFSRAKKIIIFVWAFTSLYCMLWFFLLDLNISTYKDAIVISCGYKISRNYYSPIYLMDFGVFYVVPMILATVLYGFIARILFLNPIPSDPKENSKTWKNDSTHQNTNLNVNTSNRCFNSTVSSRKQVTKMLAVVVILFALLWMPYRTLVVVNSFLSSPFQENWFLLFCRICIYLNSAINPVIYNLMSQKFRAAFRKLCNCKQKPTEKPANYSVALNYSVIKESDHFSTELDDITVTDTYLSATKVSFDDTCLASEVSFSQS", "assay": "qHTS assay to identify small molecule antagonists of the thyrotropin-releasing hormone receptor (TRHR) signaling pathway (AID 1346877)", "conditions": "TRHR-HEK293, TRH-induced calcium fluorescence, antagonist mode; series mostly up to 51.3 µM", "source_text": "National Center for Advancing Translational Sciences [NCATS]\nNIH Chemical Genomics Center [NCGC]\nU.S. Environmental Protection Agency [EPA]\nNational Institutes of Environmental Health Sciences [NIEHS]\nNational Toxicology Program [NTP]\nU.S. Food and Drug Administration [FDA]\nThyrotropin-releasing hormone (TRH) receptor (TRHR) is a G-protein-coupled receptor which binds the tripeptide thyrotropin releasing hormone. TRHR is found in the brain and, when bound by TRH, acts (through phospholipase C) to increase intracellular inositol trisphosphate. It plays a crucial role in the anterior pituitary where it controls the synthesis and secretion of thyroid stimulating hormone and prolactin. The TRHR-Hek293 assay is a cell-based assay, and it has the potential to screen G protein-coupled receptors. A compound/drug can either activate (agonist) or suppress (antagonist) GPCRs that can be monitored by levels of intracellular calcium. In this assay, the Tox21 10K compound library was screened to identify potential TRHR antagonists.\nTox21 Assay Protocol Summary:\nThe TRHR-Hek293 cells were dispensed at 1500cells/4uL/well in 1536-well black-clear bottom plates using a Multidrop dispenser. After the assay plates were incubated at a 37 C/5% CO2 incubator for 18 hours, 4 uL of Dye-Loading Solution was added to each well. The plates were incubated at 37 C for 2 hours. For agonist mode, 23 nL of compounds dissolved in DMSO, positive controls or DMSO only was transferred to the assay plate by a pin tool. The fluorescence intensity in the plates was measured using FDSS 7000EX kinetic plate reader for 3 min at 1 sec intervals. For antagonist mode, 23 nL of compounds dissolved in DMSO, positive controls or DMSO only was transferred to the assay plate by a pin tool. After 5 min incubation at room temperature, 1 uL of TRH was added on the top of the cell/compound mixtures to achieve a final agonist concentration of 1 nM. The fluorescence intensity in the plates was measured using FDSS 7000EX kinetic plate reader for 3 min at 1 sec intervals. Each test compound was measured at 15 concentrations and in triplicates."}
{"smiles": "Oc1ccc(O)c2c(O)cccc12", "outcome": "inactive"}
{"smiles": "CC(CN)CCCN", "note": "(stereo not given)", "outcome": "inactive"}
{"smiles": "C=C(C)C(=O)OCCOc1ccccc1", "outcome": "inactive"}
{"smiles": "C#CCOC(=O)[C@@H](C)Oc1ccc(Oc2ncc(Cl)cc2F)cc1", "outcome": "inactive"}
{"smiles": "CCCCCCCCCO", "outcome": "inactive"}
{"smiles": "CC(=O)SCc1ccco1", "outcome": "inactive"}
{"smiles": "CC(O)C1CCCCC1", "note": "(stereo not given)", "outcome": "inactive"}
{"smiles": "CC(=O)OC/C=C/c1ccccc1", "outcome": "inactive"}
{"smiles": "ClC(Cl)(Cl)c1ccc(C(Cl)(Cl)Cl)cc1", "outcome": "inactive"}
{"smiles": "CCCC(C)C", "outcome": "inactive"}
{"smiles": "O=C=NC1CCC(CC2CCC(N=C=O)CC2)CC1", "note": "(stereo not given)", "outcome": "inactive"}
{"smiles": "CCOC(=O)C1=NN(c2ccccc2)C(=O)C1", "outcome": "inactive"}
{"smiles": "CCOc1ccc2[nH]cc(C(=O)NCc3ccccc3)c(=O)c2n1", "outcome": "inactive"}
{"smiles": "Cc1ccc(C(C)c2ccc(C)c(C)c2)cc1C", "outcome": "inactive"}
{"smiles": "CC(=O)OCCc1ccccc1", "outcome": "inactive"}
{"smiles": "CCCCCC(CO)CCC", "note": "(stereo not given)", "outcome": "inactive"}
{"smiles": "CN(C)CCCOc1nn(Cc2ccccc2)c2ccccc12", "outcome": "inactive"}
{"smiles": "C=CCCCCCC", "outcome": "inactive"}
{"smiles": "Cn1c(NCCN(CCO)CCCc2ccc([N+](=O)[O-])cc2)cc(=O)n(C)c1=O", "outcome": "inactive"}
{"smiles": "c1ccc(-c2nc[nH]c2-c2ccccc2)cc1", "outcome": "inactive"}
{"smiles": "Cc1ccccc1N=Nc1ccc(N=Nc2c(O)ccc3ccccc23)c(C)c1", "outcome": "inactive"}
{"smiles": "NC(N)=N/N=C/c1c(Cl)cccc1Cl", "outcome": "inactive"}
{"smiles": "Cl/C(=C\\n1cncn1)c1ccc(Cl)cc1Cl", "outcome": "inactive"}
{"smiles": "CC(=O)N(CC(=O)N(C)C)c1ccccc1", "outcome": "inactive"}
{"smiles": "CCCCCCc1ccc(N)cc1", "outcome": "inactive"}
{"smiles": "COc1ccc(C(C)=O)cc1", "outcome": "inactive"}
{"smiles": "C[Si](C)O[Si](C)(C)O[Si](C)(C)O[Si](C)C", "outcome": "inactive"}
{"smiles": "CCN(CC)CCNC(C(=O)OCCC(C)C)c1ccccc1", "note": "(stereo not given)", "outcome": "inactive"}
{"smiles": "CCN(CC)C(C)=O", "outcome": "inactive"}
{"smiles": "NCc1ccccc1", "outcome": "inactive"}
{"smiles": "CN1CCN(C2=Nc3cc(Cl)ccc3Nc3ccccc32)CC1", "outcome": "inactive"}
{"smiles": "NC(N)=NN=C(/C=C/c1ccc([N+](=O)[O-])o1)/C=C/c1ccc([N+](=O)[O-])o1", "outcome": "inactive"}
{"smiles": "COCCOCCOCCOCCOC", "outcome": "inactive"}
{"smiles": "CC(C)c1ccc2c(C(C)C)cc(C(C)C)c(S(=O)(=O)O)c2c1", "outcome": "inactive"}
{"smiles": "C=C(C)C(=O)OC(C)C", "outcome": "inactive"}
{"smiles": "CC(C(=O)O)c1ccc(C(=O)c2ccccc2)s1", "note": "(stereo not given)", "outcome": "inactive"}
{"smiles": "CC(C)NCC(O)COc1ccc(CC(N)=O)cc1", "note": "(stereo not given)", "outcome": "inactive"}
{"smiles": "Cn1c(=O)c2c(ncn2CC(O)CO)n(C)c1=O", "note": "(stereo not given)", "outcome": "inactive"}
{"smiles": "CCCCOC(O)CC", "note": "(stereo not given)", "outcome": "inactive"}
{"smiles": "NCCCN(CCO)CCO", "outcome": "inactive"}
